aSyn 5UTR act = Activators via SNCA 5'UTR binding, MLPCN | 7.1% of 300,000 active | activity score, % (tested at 7.5 µM), hits read low | alpha-synuclein 5'UTR reporter, activators screen; in the data active means activity score below about -60%
Active calls of the source: *. Only a sample is shown.

SMILES | aSyn 5UTR act
Cc1ccc2nc(SCC(=O)c3ccc(Cl)s3)[nH]c2c1 | -66*
COc1ccc(-c2cc3nc(CCl)[nH]c(=O)c3s2)cc1 | 71
c1ccc(CCNc2nc3ccccc3s2)cc1 | -81*
CCOc1ccc(NC(=S)NC(=O)/C=C/c2ccco2)cc1 | -91*
COc1cccc(NC(=O)c2ocnc2C)c1 | -81*
COc1ccc2nc(C)cc(SCC(=O)N/N=C/c3ccc(O)cc3O)c2c1 | 80
N/C(=N\OC(=O)c1ccccc1[N+](=O)[O-])c1cccnc1 | -97*
O=C(Nc1nc(-c2ccccc2)cs1)c1cccs1 | -144*

Screens deposited in PubChem by Broad Institute.
